Assay results reported in PubChem BioAssay AID651717 (Broad Institute, 2012).
About 950 (79%) of roughly 1,200 compounds were called active.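 How the source made its calls: active means signal rises and fitted curve reaches 40% activity at or below the top valid tested dose, in every replicate test; inconclusive means replicate tests give mixed calls; inactive means the rest, including activity in the opposite direction.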 The set was probably picked from earlier hits. Only a sample is shown. Entries with a potency or affinity are not part of this list.

Assay: compounds raising Bmi1 reporter signal – mouse embryonic stem cells, luciferase, cherry-pick, esBAF inhibitor project, dose response (AID 651717);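 further: luciferase knocked into Bmi1 locus with EF-1a renilla as cell number control; rising ratio signals esBAF inhibition which derepresses Bmi1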
Conditions: mESC Bmi1-luciferase reporter, firefly/renilla ratio, 24 h, hits give high values; at 35 µM unless noted

Structure (SMILES)	max activity
C[C@@H]1CN([C@@H](C)CO)C(=O)c2c(c3ccccc3n2C)-c2ccccc2CO[C@H]1CN(C)C(=O)Nc1ccc2c(c1)OCO2	-5.95% [at 1.1 µM] (inactive)
C[C@@H]1CN([C@H](C)CO)C(=O)Cc2cc(NC(=O)C3CCCCC3)ccc2O[C@H]1CN(C)C(=O)Nc1ccc2c(c1)OCO2	7.16% [at 1.1 µM] (inactive)
C[C@H]1CN([C@@H](C)CO)C(=O)Cc2cc(NC(=O)C3CCCCC3)ccc2O[C@@H]1CN(C)C(=O)Nc1ccc2c(c1)OCO2	-4.16% [at 2.1 µM] (inactive)
C[C@H]1CN([C@@H](C)CO)C(=O)c2cccc(NS(=O)(=O)c3ccccc3)c2O[C@@H]1CN(C)C(=O)Nc1ccc2c(c1)OCO2	-33.5% [at 30 µM] (inactive)
COc1ccc2nc(N(CCN(C)C)C(=O)c3ccc4ncsc4c3)sc2c1	43.3% [at 8 µM] (inactive)
C[C@H]1CN([C@@H](C)CO)C(=O)c2cccc(NS(=O)(=O)c3ccccc3)c2O[C@H]1CN(C)C(=O)Nc1ccc2c(c1)OCO2	-6.71% (inactive)
COc1ccc(N(CC(=O)Nc2ccccc2C(N)=O)S(=O)(=O)c2ccc(C)c([N+](=O)[O-])c2)cc1	17% [at 16 µM] (inactive)
COc1ccc(NC(=O)N(C)C[C@H]2OCCCC[C@@H](C)Oc3ccc(NC(=O)Nc4ccc5c(c4)OCO5)cc3C(=O)N([C@H](C)CO)C[C@@H]2C)cc1	12.1% [at 8 µM] (inactive)
CCOc1ccc2nc(Cl)c(C3CC(c4ccco4)=NN3S(=O)(=O)c3ccccc3)cc2c1 (stereo not given)	9.03% [at 1 µM] (inactive)
COC(=O)[C@H]1C[C@@]2(O)CN(S(=O)(=O)c3ccc(C)cc3)C[C@@]2(OC(=O)NCC2CCCCC2)C[C@H]1C(=O)OC	29.2% (inactive)
CC1CCN(c2nc3ccc(C(=O)NCCCN4CCCCC4C)cc3s2)CC1 (stereo not given)	-33.5% [at 16 µM] (inactive)
C[C@@H]1CN([C@H](C)CO)C(=O)c2cc(NC(=O)Nc3ccc4c(c3)OCO4)ccc2O[C@@H](C)CCCCO[C@H]1CN(C)S(=O)(=O)c1cn(C)cn1	5.01% [at 1 µM] (inactive)
CC1=C(C(=O)OCc2ccccc2)C(c2ccc(Br)cc2)NC(=O)N1CCCCCC(=O)O (stereo not given)	11.1% [at 16 µM] (inactive)
CSc1cccc(NC(=O)c2[nH]c(C)c(C(C)=O)c2C)c1	14.1% [at 8 µM] (inactive)
C[C@@H]1CCCCO[C@H](CN(C)C(=O)Nc2cccc3ccccc23)[C@H](C)CN([C@@H](C)CO)C(=O)c2cc(NC(=O)CCC(F)(F)F)ccc2O1	26.7% [at 1 µM] (inactive)
